Screening data (PubChem)
BRCA1 expr up: activators of BRCA1 expression; AID 624202; 1.1% of 380,000 active; Potency, µM (doses to about 46.1 µM), for inactives: at the top dose activation, usual class: activators; MCF7-BRCA1-FFLuc reporter, luminescence, 48 h; response scale: scaled: vehicle 0%, 10 µM genistein 100%; note: potency is the fitted concentration of half-maximal effect; nearly all actives have a fitted effect of over 80% in size
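Luminescence from a BRCA1-driven firefly luciferase in MCF7 cells was the read-out, taken 15 min after substrate addition following 48 h compound exposure at 37 °C. Data were normalized to a 10 microM genistein control and DMSO vehicle.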
Giardia killer: kills Giardia lamblia. activity change, % at 7.66 µM, hits read low. 0.15% of 340,000 active. Giardia lamblia trophozoite viability; in the data active = activity change below about -80%; inconclusive = between about -30% and that limit;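 note: parasites exposed to compound for two days anaerobically before the ATP read; % is set by controls: 0 for no effect and ±100 for the full control effect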
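Luminescence from cellular ATP indicates surviving trophozoites (100 cells/well) following 48 hrs anaerobic compound treatment at 37 deg C; signal develops 15-30 min at room temperature.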
ELG1 repair inh: ELG1-dependent DNA repair inhibition | AID 504467 | Potency, µM (series often up to 46.1 µM), without a hit: at the top dose activity change, negative = inhibition, usual class: inhibitors | HEK293T ELG1-luciferase reporter, luminescence, 16 h; DNA damage induced by 5-fluorouridine | 2.3% of 330,000 active; note: potency is the fitted concentration of half-maximal effect; % is set by controls: 0 for no effect and ±100 for the full control effect; nearly all actives have a fitted effect of over 55% in size
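Overnight (16 hr) co-exposure of 2,000 cells/well to 5-fluorouridine and compound at 37 °C preceded detection. Luciferase was quantified via ONE-Glo luminescence; loss of signal denotes inhibition.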
VP16 counter: inhibits Gal4-VP16 luciferase reporter, ROR gamma counter-screen. Potency, µM (doses to about 53.6 µM), without a hit: at the highest dose activity, negative = inhibition, usual class: inhibitors. 3.5% of 310,000 active. Drosophila S2 Gal4-VP16 UAS-luciferase, luminescence, 20 h. AID 2546;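 note: Gal4-VP16 expression switched on by copper sulfate through the metallothionein promoter; potency is the fitted concentration of half-maximal effect; % is set by controls: 0 for no effect and ±100 for the full control effect; nearly all actives have a fitted effect of over 50% in size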
p53 reactivator: restores transcriptional activity of mutant p53 | H1299 p53-A138V BP100-luciferase reporter, luminescence, 24 h | Potency, µM (top dose mostly 92.2 µM), for the others: at the top dose activity change, positive = activation, hits mostly activators | 0.063% of 320,000 active; note: potency is the fitted concentration of half-maximal effect; % of control where 0% means no effect; nearly all actives have a fitted effect of over 45% in size
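H1299 (p53-null), stable ts p53-A138V + BP100-Luc; 1000 cells/well, Opti-MEM/10% FBS; cpd 4 pt, 1:5; 24 h, 37 deg C, 5% CO2; detection reagent 10 min RT; luminescence.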
RORgamma inh: blocks mouse ROR gamma transcriptional activity. P51450. Drosophila S2 Gal4-RORgamma UAS-luciferase reporter, 20 h. Potency, µM (top dose mostly 53.6 µM), inactives show at the highest dose activity change, negative = inhibition, hits mostly inhibitors. 5.4% of 310,000 active. AID 2551; note: potency is the fitted concentration of half-maximal effect; % is set by controls: 0 for no effect and ±100 for the full control effect; nearly all actives have a fitted effect of over 60% in size
Target sequence (P51450 whole entry, looked up, the tested form may be a part): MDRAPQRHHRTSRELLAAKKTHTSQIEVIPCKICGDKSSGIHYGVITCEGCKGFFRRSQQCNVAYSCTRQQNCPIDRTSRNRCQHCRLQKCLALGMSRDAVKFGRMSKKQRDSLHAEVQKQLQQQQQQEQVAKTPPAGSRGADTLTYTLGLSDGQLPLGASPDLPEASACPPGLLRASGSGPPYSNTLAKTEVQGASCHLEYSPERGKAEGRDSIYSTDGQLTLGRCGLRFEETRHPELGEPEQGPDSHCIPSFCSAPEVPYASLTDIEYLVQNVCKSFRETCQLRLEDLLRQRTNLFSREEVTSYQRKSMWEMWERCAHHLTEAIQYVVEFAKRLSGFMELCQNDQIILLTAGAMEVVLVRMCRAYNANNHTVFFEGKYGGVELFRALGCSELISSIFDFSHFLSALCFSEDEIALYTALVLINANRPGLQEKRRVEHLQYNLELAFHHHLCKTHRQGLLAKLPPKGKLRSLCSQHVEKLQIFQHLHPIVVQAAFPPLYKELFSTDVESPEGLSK
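Drosophila S2 cells stably expressing Gal4-DBD/mouse RORγ fusion under metallothionein promoter plus UAS-luciferase; compound 1 h, then 700 uM CuSO4 induction for 20 h at ambient temperature; inhibition read as reduced luminescence.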
* marks the source's active call; other numbers are inactive results; ? = inconclusive; nt = no result given; ! = repeats disagree; [ ] = dose if it differs, or a comment. Only some compounds are listed: those with a hit (about 7.6% of all), similar ones and a draw of the others. Unless noted, calls come from the whole dose curve; as a rule, active = well fitted curve in the direction sought with a large enough effect; inconclusive = small, poorly fitted or top-dose-only effect, or another doubt; inactive = no such curve, though single readings can be large; an effect the other way counts as inactive or inconclusive.

SMILES	BRCA1 expr up	Giardia killer	ELG1 repair inh	VP16 counter	p53 reactivator	RORgamma inh
CCN(CC)S(=O)(=O)c1ccc(N2CCOCC2)c(NC(=O)CC23CC4CC(CC(Br)(C4)C2)C3)c1	-28.4%	-14.1	9.2µM*	4.3%	-9.6%	5.0%
COc1ccc(NC(=S)NC(=O)c2cc3ccccc3o2)c(OC)c1	-27.2%	7.2	5.4%	-24.2%	2.3%	8.91µM*
Cc1ccccc1-c1nc(CS(=O)CC(=O)NCCCN(C)c2ccccc2)c(C)o1 (stereo not given)	-14.9%	7.2	0.3%	2.6%	1.0%	17.8%
CCCn1c(C(C)Nc2nc(-c3ccc(Cl)c([N+](=O)[O-])c3)cs2)nc2ccccc21 (stereo not given)	-55.4%	-8.9	3.8%	?	14.9%	12.6µM*
CCC(C)N1CCN(C(=O)C2CCN(S(=O)(=O)c3c(C)noc3/C=C/c3ccco3)CC2)CC1 (stereo not given)	-22.1%	8.4	?	-9.0%	6.0%	4.1%
CN1CCN(NS(=O)(=O)c2cccs2)CC1	-1.9%	13.8	-1.9%	-0.7%	0.4%	-8.4%
CCCCSc1nc(C)cc(NC(=S)Nc2ccc(OC)cc2)n1	-36.2%	-1.3	0.7%	3.55µM*	3.2%	1.26µM*
COc1ccccc1N1CCN(/N=C/c2ccc(Cl)c([N+](=O)[O-])c2)CC1	?	-8.0	?	nt	nt	nt
CC1CCCC(NC(=O)CCCn2c(=S)[nH]c3ccccc3c2=O)C1C (stereo not given)	-14.7%	14.9	?	-9.9%[10 µM]	-2.4%	10µM*
Cc1nc([N+](=O)[O-])c(N2CCN(Cc3ccccc3)CC2)n1Cc1ccccc1	-29.8%	-3.4	-16.1%	5.5%	-4.6%	-5.3%
Cc1cccc(C(=O)N[C@H](C(=O)Nc2nc3ccccc3[nH]2)C(C)C)c1	-64.3%	28.2	?	?	6.4%	?
CCC(C)NC(=O)c1cn(CC)c2cc(N3CCN(C(=O)c4ccco4)CC3)c(F)cc2c1=O (stereo not given)	-6.7%	7.1	20.6µM*	-1.2%	-5.7%	37.4%
Cc1nc(C)c(-c2csc(Nc3cccc(O)c3)n2)s1	43.5%	-9.3	?	-13.8%	11.8%	4.6%
Cc1oc2ncn(C)c(=O)c2c1C(=O)NCCCN(Cc1ccccc1)C(C)C	0.0%	nt	nt	nt	nt	nt
COc1cccc(-c2ccc(NC(=O)C3CCCN(Cc4ccccn4)C3)cc2)c1 (stereo not given)	87.5%	nt	nt	nt	nt	nt
O=C(/C=C/c1c(F)cccc1Cl)N1CCc2ccccc2C1	86.4%	12.2	?	2.2%	6.5%	0.398µM*
Cc1ccc(NC(=S)N2CCC(c3ccc(C)cc3)C2)cc1 (stereo not given)	11.2µM*	-9.9	?	20µM*	28.5%	10µM*
CC(C)(C)NCC(O)COc1ccccc1C(C)(C)C (stereo not given)	-18.0%	-12.2	-3.7%	2.0%	11.6%	-4.2%
CCCCOc1ccc(CSCCNC(=S)Nc2ccccc2)cc1	-57.1%	-10.4	-26.4%	4.47µM*	?	4.47µM*
COc1ccc(-c2nc3c4c(ncn3n2)-c2ccccc2CC42CCCC2)cc1	-1.8%	?	-5.9%	-13.7%	-4.1%	-5.7%
Cn1c(CSCc2ccc(F)cc2)n[nH]c1=S	20.2%	-11.0	-12.5%	?	13.0%	?
CCCCCOc1ccc(NC(=O)CCCC(=O)O)cc1	-0.2%	20.4	19.1%	-29.3%	-1.3%	7.0%
O=C(Nc1ccc(F)c(F)c1)c1ccc(F)c(S(=O)(=O)N2CCC3(CC2)OCCO3)c1	-26.9%	-19.7	7.3µM*	?	-1.7%	22.6%
CS(=O)(=O)c1ccc(-c2csc(-c3cccnc3)n2)cc1	66.4%	20.7	?	3.8%	0.0%	13.6%
CC1CCCN(CCCNC(=O)CCn2nc(-c3ccccc3)ccc2=O)C1 (stereo not given)	-7.0%	14.9	0.1%	-11.4%	-17.4%	10.9%
SMILES	BRCA1 expr up	Giardia killer	ELG1 repair inh	VP16 counter	p53 reactivator	RORgamma inh
COc1ccc(/C(=N/Nc2ncnc3ccccc23)C(=O)O)cc1	-11.8%	-2.1	?	0.501µM*	?	0.282µM*
CCOC(=O)c1cc(S(=O)(=O)N2CCOCC2)cn1C	-6.7%	-8.7	?	-3.1%	-4.6%	0.5%
O=C(CSc1ncnc2sc3c(c12)CCCC3)N1CCC(c2noc3ccc(F)cc23)CC1	-5.2%	-1.3	-14.7%	-8.2%	15.7%	-15.4%
CC(=O)C1=C(C)NC(SCC(N)=O)=C(C#N)C1CC(C)C (stereo not given)	-15.1%	-17.1	-10.9%	1.7%	-3.8%	0.5%
COc1ccc(N/N=C(/C(N)=O)C2=NC(C)(C)Cc3ccccc32)cc1	-55.3%	9.9	23.1µM*	0.6%	-12.1%	?
O=C1OCCC1=COCCCCCOC=C1CCOC1=O	6.6%	nt	nt	nt	nt	nt
COc1ccc(/C=N/NC(=S)Nc2ccccc2)cc1COc1ccc(F)cc1	-4.9%	-23.5	27.7%	0.891µM*	17.7%	0.355µM*
COC(=O)N/N=C(\C)c1ccco1	0.0%	-12.1	0.0%	-14.7%	3.3%	-33.8%
Cc1ccn2c(C(=O)NN=C3CCN(C)CC3)c(C)nc2c1	-1.0%	-8.2	16.9%	-22.4%	-0.8%	3.6%
O=S(=O)(CC(CN1CCOCC1)N1CCOCC1)c1ccccc1 (stereo not given)	0.7%	-6.6	-4.0%	12.9%	13.9%	-12.2%
O=C(COn1nnc2ccc(S(=O)(=O)N3CCOCC3)cc21)NCc1cccc(Cl)c1	-0.2%	nt	nt	nt	nt	nt
CC(=O)N(C1=C(N2CCOCC2)C(=O)c2ccccc2C1=O)c1ccc(C(=O)O)cc1	-5.7%	10.0	23.1µM*	11.2µM*	-10.5%	?
Cn1c(CSCc2ccc(Cl)cc2Cl)n[nH]c1=S	-1.6%	4.4	-2.2%	6.31µM*	1.5%	0.794µM*
COc1ccc(Br)cc1/C(C)=N/NC1=NCCN1	-49.6%	-10.3	?	12.6µM*	0.7%	?
CC(=O)c1ccc(NC(=S)N2CCCC(C(F)(F)F)C2)cc1 (stereo not given)	2.4%	1.5	8.7%	14.9%	5.4%	-12.8%
Oc1cc(-c2ccncc2)cc2cccnc12	-84.7%	-24.9	16.4µM*	nt	?	nt
Cc1cc(COc2ccccc2)oc1C(=O)O	-40.7%	6.6	?	6.31µM*	nt	5.01µM*
CCN1CCN(/C=N/c2nc3c(s2)CCCC3)CC1	-70.5%	7.7	?	7.08µM*	-9.2%	8.91µM*
Cc1ccc(-c2n[nH]c(=S)n2Cc2ccccc2)cc1	-19.4%	2.6	3.8%	6.31µM*	1.2%	2.82µM*
O=C(Nc1ccc(Br)cc1)C1CCCC1	5.4%	1.5	6.3%	1.2%	24.3%	-21.2%
CCOC(=O)C(CCC(=O)O)(CCC(C)C)c1csc(N)n1 (stereo not given)	-3.2%	6.6	12.6%	-4.7%	-5.5%	0.3%
